This passage reports inhibition results from PubChem BioAssay.

This is one part of the list. Unmarked numbers belong to inactive results. Active and inactive are the calls of the source.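 Rule for the calls, unless noted: active = mean inhibition above about 50% in the one-dose retest (limit read from the data); inactive = the rest.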

The target in test [1] is Sentrin-specific protease 8 (Homo sapiens) (UniProt Q96LD8). Put plainly: human SENP8 peptidase blockers, hit retest – biochemical, luminescence, single concentration, confirmation (AID 488912;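 active = mean inhibition across replicates above about 50%, limit read from the data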). The settings on record: Recombinant SENP8, Z-RLRGG-aminoluciferin luminescence, 60 min; at 12.5 µM; hits give high values.
Sentrin-specific protease 8 (Homo sapiens), sequence (Q96LD8 whole entry, looked up, the tested form may be a part): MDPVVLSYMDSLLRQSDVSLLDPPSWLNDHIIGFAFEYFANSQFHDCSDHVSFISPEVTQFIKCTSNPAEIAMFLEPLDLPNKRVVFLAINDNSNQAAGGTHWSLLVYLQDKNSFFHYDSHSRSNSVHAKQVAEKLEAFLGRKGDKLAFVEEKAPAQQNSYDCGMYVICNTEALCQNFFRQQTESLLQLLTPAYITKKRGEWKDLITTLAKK
For test [2], the target named is Sentrin-specific protease 6 (Homo sapiens) (UniProt Q9GZR1). Put plainly: inhibition of human SENP6 catalytic domain – biochemical, luminescence, single concentration, confirmation (AID 488915). The settings on record: recombinant SENP6, Z-RLRGG-aminoluciferin luminescence; at 12.5 µM; hits give high values.
Sentrin-specific protease 6 (Homo sapiens), sequence (Q9GZR1 628-1112 limits assumed): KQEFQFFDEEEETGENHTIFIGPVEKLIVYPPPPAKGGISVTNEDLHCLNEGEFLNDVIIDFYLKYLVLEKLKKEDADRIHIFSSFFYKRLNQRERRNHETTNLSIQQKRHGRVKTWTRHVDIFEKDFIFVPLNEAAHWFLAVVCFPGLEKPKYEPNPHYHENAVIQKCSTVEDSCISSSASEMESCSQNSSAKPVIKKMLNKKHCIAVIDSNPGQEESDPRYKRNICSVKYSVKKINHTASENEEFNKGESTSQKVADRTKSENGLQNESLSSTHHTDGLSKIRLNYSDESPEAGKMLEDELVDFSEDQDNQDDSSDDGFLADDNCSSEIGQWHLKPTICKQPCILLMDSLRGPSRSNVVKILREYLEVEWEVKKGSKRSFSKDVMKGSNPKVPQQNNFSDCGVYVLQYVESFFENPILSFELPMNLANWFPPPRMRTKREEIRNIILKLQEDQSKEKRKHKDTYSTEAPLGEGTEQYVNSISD
Test [3] concerns the target Sentrin-specific protease 7 (Homo sapiens) (UniProt Q9BQF6). In words: human SENP7 peptidase blockers, hit retest – biochemical, luminescence, single concentration, confirmation (AID 488917). The conditions noted are these: recombinant SENP7, Z-RLRGG-aminoluciferin luminescence, 40 min; at 12.5 µM; hits give high values.
In another test the target is Caspase-3 (Homo sapiens) (UniProt P42574). In words: human caspase-3 activity blockade, out-of-family – biochemical, single concentration, selectivity assay for SENP inhibitor project, confirmation (AID 488918;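 active = mean inhibition above about 50%, limit read from the data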;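 note: plate controls were enzyme with DMSO for no effect and wells without caspase-3 for full effect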). The settings on record: purified caspase-3, Z-DEVD-aminoluciferin luminescence, 60 min; at 12.5 µM; hits give high values.
Caspase-3 (Homo sapiens), sequence (P42574 28-227 limits assumed): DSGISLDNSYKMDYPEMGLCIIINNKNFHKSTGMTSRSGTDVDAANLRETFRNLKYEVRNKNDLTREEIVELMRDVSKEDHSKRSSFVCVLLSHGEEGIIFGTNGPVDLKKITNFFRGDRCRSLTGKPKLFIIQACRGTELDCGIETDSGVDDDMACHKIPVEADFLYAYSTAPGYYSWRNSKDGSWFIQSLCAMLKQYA
Test [4] is described as follows: Ultra-Glo luciferase signal interference – biochemical, single concentration, SENP8 reaction pre-completed, artefact control for SENP inhibitor project, confirmation (AID 488919;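 active = mean inhibition above about 50% when retested at one dose, limit read from the data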;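 note: plate controls were DMSO wells with completed reaction for no effect and substrate without enzyme for full effect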). The settings on record: Pre-incubated SENP8/Z-RLRGG-aminoluciferin, luciferase luminescence interference; at 12.5 µM; hits give high values.

Sentrin-specific protease 7 (Homo sapiens), sequence (Q9BQF6 706-1050 limits assumed): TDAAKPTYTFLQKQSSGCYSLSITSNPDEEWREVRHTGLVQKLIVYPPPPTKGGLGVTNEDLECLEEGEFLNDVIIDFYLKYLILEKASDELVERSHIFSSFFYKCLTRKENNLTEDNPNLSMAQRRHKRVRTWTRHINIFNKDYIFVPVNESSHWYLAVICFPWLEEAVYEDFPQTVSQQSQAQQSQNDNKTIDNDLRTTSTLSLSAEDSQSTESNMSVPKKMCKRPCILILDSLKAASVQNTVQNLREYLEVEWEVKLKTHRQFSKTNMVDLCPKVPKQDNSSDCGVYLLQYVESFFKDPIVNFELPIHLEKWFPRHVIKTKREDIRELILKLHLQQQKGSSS

On to `CCNc1nc(N)nc(Oc2ccc(OCC)nn2)n1`, for which the inhibition was 6.2% in test [1]; 8.1% in test [2]; -2% in test [3]; 3.8% with Caspase-3 (Homo sapiens); 0.2% in test [4].

For the compound `FC(F)(F)c1ccnc(Oc2ccc(C3=NCCS3)cc2)c1`, the inhibition was 36.3% in test [1]; 42.8% in test [2]; 53.1% (active) in test [3]; 29.9% with Caspase-3 (Homo sapiens); 17% in test [4].

Regarding `O=c1[nH]c(CCl)nc2cc(-c3ccc(Cl)cc3)sc12`, the inhibition in test [1] was 25.3%; in test [2], 45.5%; in test [3], 19.6%; in the test with Caspase-3 (Homo sapiens), 28.2%; in test [4] it was 9.5%.

For `CC(C)Cc1cc(C(=O)Nc2cc(Br)ccc2O)no1`, the inhibition in test [1] is 6%; in test [2] it was 21.4%; in test [3] it was 28.9%; with Caspase-3 (Homo sapiens) it was 15.4%; in test [4], 7.1%.

Turning to `Nc1ccc(-c2nnc(-c3ccc(-c4ccccc4)cc3)o2)cc1`, the inhibition is 11.8% in test [1]; 10.8% in test [2]; 32.4% in test [3]; 6.5% with Caspase-3 (Homo sapiens); -0.8% in test [4].

Regarding `Oc1ccc(Br)cc1C=Nc1ccc2[nH]ncc2c1`, the inhibition in test [1] is 5.1%; in test [2], 2.1%; in test [3], -2.2%; with Caspase-3 (Homo sapiens), -0.8%; in test [4], -3.9%.

Regarding `Cc1[nH]n(C(N)=S)c(=O)c1N=Nc1ccc(Cl)cc1Cl`, the inhibition in test [1] is 81.4% (active); in test [2] it was 89.8% (active); in test [3], 93.3% (active); in the test with Caspase-3 (Homo sapiens), 85.3% (active); in test [4], 38.9%.

Consider `CCN1CC=C2C(C#N)=C(N)C(C#N)(C#N)[C@H](c3ccoc3)[C@H]2C1`, for which the inhibition in test [1] was -12.3%; in test [2] it was -5.5%; in test [3], -13.6%; in the test with Caspase-3 (Homo sapiens) it was 1.7%; in test [4] it was -10.5%.

For `COCCn1nnnc1C(c1cc2ccc(OC)cc2[nH]c1=O)N1CCc2ccccc2C1` (stereo not given), the inhibition in test [1] is 12.6%; in test [2] it was 23%; in test [3], 2.5%; with Caspase-3 (Homo sapiens), 1%; in test [4], -2%.

For the compound `CC(C)CCNC(=O)c1ccc2c(Cl)c3c(nc2c1)CCC3`, the inhibition in test [1] is 84.1% (active); in test [2], 88.3% (active); in test [3] it was 97.4% (active); with Caspase-3 (Homo sapiens), 57.1% (active); in test [4], 52.5% (active).

As to `Cc1[nH]n(-c2ccc([N+](=O)[O-])cc2)c(=O)c1C=NCCN1CCN(C(=O)c2ccccc2F)CC1`, the inhibition in test [1] was 20.7%; in test [2] it was 17.1%; in test [3], 3.9%; with Caspase-3 (Homo sapiens), 37.1%; in test [4], 49.3%.

Take `Cc1ccc(NC(=O)c2sccc2C)cc1[N+](=O)[O-]`: the inhibition in test [1] was 78% (active); in test [2], 77.5% (active); in test [3], 95.7% (active); in the test with Caspase-3 (Homo sapiens), 81% (active); in test [4], 82.6% (active).

For the compound `Cc1ccc(OC(=O)c2cc3ccccc3o2)cc1`, the inhibition in test [1] is 50.7% (active); in test [2] it was 51.4% (active); in test [3] it was 90.8% (active); with Caspase-3 (Homo sapiens), 46.9%; in test [4], 64.7% (active).

For `CCC(=O)NC(Nc1cc(C)ccn1)(C(F)(F)F)C(F)(F)F`, the inhibition is -4.5% in test [1]; -2.4% in test [2]; -0.5% in test [3]; 8.4% with Caspase-3 (Homo sapiens); 4.2% in test [4].

`COC(=O)c1ccc(NCC(=O)c2ccccc2)cc1`: the inhibition was 10.5% in test [1]; 97.3% (active) in test [2]; 103% (active) in test [3]; 96% (active) with Caspase-3 (Homo sapiens); 60.5% (active) in test [4].

In the case of `Fc1ccc(COc2ccc(-c3nnco3)cc2)cc1`, the inhibition was 29% in test [1]; 60.4% (active) in test [2]; 85.8% (active) in test [3]; 67.9% (active) with Caspase-3 (Homo sapiens); 65.6% (active) in test [4].

On to `O=c1oc2cc(O)ccc2cc1-c1ccc(F)cc1`, for which the inhibition in test [1] is 98.4% (active); in test [2], 99.7% (active); in test [3], 103% (active); with Caspase-3 (Homo sapiens), 98.2% (active); in test [4], 95.4% (active).

As to `O=C(Nc1ccc(F)cc1)c1cc2c(s1)CCCC2`, the inhibition is 93.3% (active) in test [1]; 93.7% (active) in test [2]; 101% (active) in test [3]; 84% (active) with Caspase-3 (Homo sapiens); 84.2% (active) in test [4].

Consider `O=C(/C=C/c1ccco1)Nc1ccc(Oc2ccccc2)cc1`, for which the inhibition in test [1] was 51% (active); in test [2] it was 64.2% (active); in test [3] it was 89.4% (active); with Caspase-3 (Homo sapiens), 40.7%; in test [4] it was 38.3%.

Regarding `O=C(Nc1ccccc1F)c1ccc2c(c1)OCO2`, the inhibition in test [1] is 72% (active); in test [2] it was 66.7% (active); in test [3] it was 90.9% (active); with Caspase-3 (Homo sapiens), 89.4% (active); in test [4] it was 69.1% (active).

With `Cc1cccc(/C=N/NC(=O)CNc2cccc3ccccc23)n1`, the inhibition in test [1] was 13.1%; in test [2], 12.9%; in test [3], 3.9%; in the test with Caspase-3 (Homo sapiens), -0.3%; in test [4] it was 1.6%.

As to `Nc1ccc(-c2nnc(-c3ccccc3)o2)cc1`, the inhibition is 51.2% (active) in test [1]; 51.4% (active) in test [2]; 79.5% (active) in test [3]; 65.7% (active) in the test with Caspase-3 (Homo sapiens); 35.7% in test [4].

Turning to `COc1ccc(C(=O)COC(=O)c2ccc([N+](=O)[O-])s2)cc1OC`, the inhibition in test [1] is 4.2%; in test [2], 46.8%; in test [3], 7.5%; with Caspase-3 (Homo sapiens), 14.1%; in test [4], 6.4%.

With `CC(OC(=O)c1ccc2ccccc2n1)C(=O)c1ccccc1` (stereo not given), the inhibition in test [1] was 54.3% (active); in test [2], 50%; in test [3], 87.7% (active); with Caspase-3 (Homo sapiens), 75% (active); in test [4] it was 64.5% (active).

Consider `N=c1c2c3c(sc2nc2n1CCCCC2)CCCC3`, for which the inhibition in test [1] was 10.9%; in test [2] it was 8.4%; in test [3], 10.6%; with Caspase-3 (Homo sapiens) it was 11.1%; in test [4], 11.6%.

For the compound `Cc1ccc(/C=N/NC(=O)c2cc3ccccc3cc2O)o1`, the inhibition was 67% (active) in test [1]; 65.9% (active) in test [2]; 89.2% (active) in test [3]; 76.8% (active) with Caspase-3 (Homo sapiens); 77.6% (active) in test [4].

For `COC(=O)c1sc(NC(=O)c2ccc(OC)cc2OC)nc1C`, the inhibition is 56.9% (active) in test [1]; 34.4% in test [2]; 22.1% in test [3]; 66.4% (active) with Caspase-3 (Homo sapiens); -5.6% in test [4].

Turning to `Cc1cc(C(=O)N/N=C/c2ccc(N3CCOCC3)cc2)c(C)o1`, the inhibition in test [1] is 86.9% (active); in test [2], 86.6% (active); in test [3], 98.6% (active); in the test with Caspase-3 (Homo sapiens), 95.4% (active); in test [4] it was 49.9%.

As for `Oc1ccccc1-c1cc(-c2ccc(Cl)cc2)n[nH]1`, the inhibition is 93.9% (active) in test [1]; 94.4% (active) in test [2]; 99.9% (active) in test [3]; 68.9% (active) with Caspase-3 (Homo sapiens); 75.2% (active) in test [4].

For the compound `O=C(OCc1ccccc1F)c1ccc2c(c1)OCCO2`, the inhibition in test [1] was 87.8% (active); in test [2], 88.5% (active); in test [3], 98.8% (active); in the test with Caspase-3 (Homo sapiens) it was 74.5% (active); in test [4], 78.6% (active).

For the compound `CCOc1ccc2nc(C(=O)N3CCCC(C)C3)sc2c1` (stereo not given), the inhibition was 59.3% (active) in test [1]; 68.3% (active) in test [2]; 86.3% (active) in test [3]; 62.5% (active) with Caspase-3 (Homo sapiens); 66.4% (active) in test [4].

`Cc1cccc(Nc2nc(-c3ccccc3)cs2)n1`: the inhibition in test [1] is -7.1%; in test [2], 91.5% (active); in test [3] it was 99.9% (active); in the test with Caspase-3 (Homo sapiens), 67.1% (active); in test [4] it was 49.5%.

With `CSc1ccccc1NC(=O)c1cc(C2CC2)on1`, the inhibition in test [1] was 34.7%; in test [2], 28.3%; in test [3] it was 62.8% (active); with Caspase-3 (Homo sapiens), 41.1%; in test [4], 40%.

`O=C(Nc1nc2ccc([N+](=O)[O-])cc2s1)c1ccncc1`: the inhibition in test [1] was 16%; in test [2], 17.5%; in test [3], 15.1%; with Caspase-3 (Homo sapiens) it was 7.6%; in test [4], 15.8%.

Consider `CCc1ccc(C(=O)COC(=O)c2ccco2)cc1`, for which the inhibition is 62.7% (active) in test [1]; 62% (active) in test [2]; 83.3% (active) in test [3]; 74.5% (active) in the test with Caspase-3 (Homo sapiens); 68% (active) in test [4].

In the case of `COc1cccc(C(=O)c2cc3ccc(O)cc3oc2=O)c1`, the inhibition in test [1] was 98.7% (active); in test [2], 100% (active); in test [3] it was 103% (active); with Caspase-3 (Homo sapiens) it was 98.7% (active); in test [4], 98% (active).
